Test results taken from PubChem BioAssay (EPA / NIEHS).
Activity calls are given as the source filed them. How the source made its calls: active means hit-call score of the fitted dose curve at least 0.9, where 1 is the maximum; inactive means score below 0.9.

Key:
[1] = APR_HepG2_CellLoss_72hr: Apredica 72-hour HepG2 Assay for Cell Loss (AID 2282915); conditions: high-content imaging
Procedure, shortened: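 HepG2 cells were exposed for 72 hr to compounds at 0.39–200 uM (ten concentrations, duplicate) in 0.5% v/v final DMSO. Nuclei were stained with Hoechst 33342 after 3.7% formaldehyde fixation, imaged at 20x, and counted; fits bidirectional versus DMSO.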

[2] = APR_HepG2_MitoMembPot_72hr: Apredica 72-hour HepG2 Assay for Mitochondrial Membrane Potential (AID 2282917); conditions: imaging, actives raise or lower the signal
Procedure, shortened: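 HepG2 cells exposed 72 h to compounds at 0.39–200 uM (0.5% v/v DMSO, duplicates); MitoTracker Red CMXRos 250 nM loaded 30 min before 3.7% formaldehyde fixation, imaged by HCS fluorescence. Bidirectional fit versus DMSO.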

[3] = APR_HepG2_MitoticArrest_72hr: Apredica 72-hour HepG2 Assay for Mitotic Arrest (AID 2282918); conditions: high-content imaging, actives raise or lower the signal
Procedure, shortened: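 HepG2 cells treated 72 h at 0.39–200 uM, 0.5% DMSO final; formaldehyde-fixed, stained with Hoechst 33342 and phospho-histone H3 antibody, imaged by high-content fluorescence; bidirectional fit versus DMSO.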

[4] = APR_HepG2_MicrotubuleCSK_72hr: Apredica 72-hour HepG2 Assay for Microtubule CSK Stabilty (AID 2282919); conditions: HepG2 microtubule cytoskeleton, high-content imaging, actives raise or lower the signal
Procedure, shortened: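 HepG2 human liver cells were dosed for 72 h at ten concentrations from 0.39 to 200 uM in duplicate (0.5% v/v DMSO final). Fixed, permeabilized cells were immunostained for alpha-tubulin (Cy5) with a Hoechst counterstain and imaged at 20x.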

[5] = APR_HepG2_P-H2AX_24hr: Apredica 24-hour HepG2 Assay for H2AX Phosphorylation (AID 2282920); conditions: high-content imaging, actives raise or lower the signal
Procedure, shortened: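 HepG2 cells dosed 24 h at 0.39–200 uM (10 points, duplicate, 0.5% DMSO final). Formaldehyde-fixed and permeabilized, then immunostained for phospho-H2A.x with Hoechst. Fluorescence quantified by high-content imaging, fitted bidirectionally versus DMSO.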

[6] = APR_HepG2_StressKinase_72hr: Apredica 72-hour HepG2 Assay for Stress Kinase (AID 2282921); conditions: HepG2 stress kinase (phospho-c-Jun) imaging, actives raise or lower the signal
Procedure, shortened: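 Dose 0.39–200 uM (10 pts, duplicate), 0.5% DMSO; 72 h; fix 3.7% formaldehyde 30 min RT; Triton permeabilize; anti-phospho-c-Jun/Cy3 + Hoechst 60 min RT; image 20x; fit gain/loss vs DMSO.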

[7] = APR_HepG2_StressKinase_24hr: Apredica 24-hour HepG2 Assay for Stress Kinase (AID 2282922); conditions: HepG2 stress kinase (phospho-c-Jun) imaging, actives raise or lower the signal
Procedure, shortened: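 HepG2 cells exposed 24 hr to compound at 0.39–200 uM (10 concentrations, duplicate), 0.5% v/v DMSO final. Fixed in 3.7% formaldehyde, permeabilized with Triton X-100, immunolabeled for phospho-c-Jun with Hoechst 33342; HCS fluorescence imaging, bidirectional fit versus DMSO.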

[8] = APR_HepG2_p53Act_72hr: Apredica 72-hour HepG2 Assay for p53 Activation (AID 2282923); conditions: high-content imaging, actives raise or lower the signal;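 further: average cellular p53 protein immunofluorescence intensity in HepG2 cells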
Procedure, shortened: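 10-pt conc. 0.39–200 uM, duplicate, 0.5% DMSO; 72 hr exposure; 3.7% formaldehyde fix, 0.5% Triton perm; sheep anti-p53/Cy5 + Hoechst; ArrayScan 20x, 6 images/well; gain/loss fit vs DMSO.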

[9] = APR_HepG2_MitoMass_72hr: Apredica 72-hour HepG2 Assay for Mitochondrial Mass (AID 2282924); conditions: high-content imaging, actives raise or lower the signal;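 further: MitoTracker Red CMXRos stain intensity per cell imaged as mitochondrial mass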
Procedure, shortened: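 HepG2 cells were exposed for 72 hr to compounds at 0.39–200 uM (ten concentrations, duplicate, 0.5% v/v DMSO final). Live cells were stained with 250 nM MitoTracker Red CMXRos for 30 min, then fixed in 3.7% formaldehyde and imaged by HCS fluorescence.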

[10] = APR_HepG2_NuclearSize_72hr: Apredica 72-hour HepG2 Assay for Nuclear Size (AID 2282925); conditions: high-content imaging, actives raise or lower the signal
Procedure, shortened: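 HepG2 cells were exposed to compounds at ten concentrations from 0.39 to 200 uM (duplicate, 0.5% DMSO final) for 72 hr. After fixation in 3.7% formaldehyde, nuclei were stained with Hoechst 33342 (2 ug/mL) and imaged at 20x.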

[11] = ATG_CRE_CIS: Attagene CIS-FACTORIAL HepG2 Assay for human cAMP Responsive Element (CRE) binding protein 3 (AID 2282926); conditions: HepG2 CRE cis-reporter, Attagene multiplexed mRNA; actives raise or lower the signal
Procedure, shortened: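 HepG2 cells transiently transfected with cis-element-driven multiple reporter transcription units; CRE reporter mRNA measured 24 h after dosing by RT-PCR, 6-FAM labelling, HpaI digestion and capillary electrophoresis. Bidirectional fit versus DMSO baseline.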

[12] = biological target: CCAAT/enhancer-binding protein beta (Homo sapiens) (UniProt P17676); assay: ATG_C_EBP_CIS: Attagene CIS-FACTORIAL HepG2 Assay for human CCAAT/Enhancer Binding Protein (C/EBP) beta (AID 2282927); conditions: HepG2 Attagene cis-factorial transcription factor reporter; actives raise or lower the signal
Sequence of CCAAT/enhancer-binding protein beta (Homo sapiens) (P17676 whole entry, looked up): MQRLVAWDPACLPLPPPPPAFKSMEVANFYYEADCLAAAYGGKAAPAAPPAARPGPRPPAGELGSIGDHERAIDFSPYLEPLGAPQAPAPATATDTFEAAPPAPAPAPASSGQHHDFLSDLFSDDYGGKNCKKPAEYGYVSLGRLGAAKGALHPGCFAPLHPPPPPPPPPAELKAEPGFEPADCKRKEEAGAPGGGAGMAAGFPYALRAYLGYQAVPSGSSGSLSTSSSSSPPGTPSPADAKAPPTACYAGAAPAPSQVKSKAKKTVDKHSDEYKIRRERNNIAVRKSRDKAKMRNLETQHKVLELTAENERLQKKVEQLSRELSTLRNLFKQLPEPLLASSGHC
Procedure, shortened: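 Following a 24 h incubation with test chemical, transfected HepG2 cells yielded RNA whose reporter transcripts were quantified by RT-PCR and fluorescent capillary electrophoresis, with DMSO serving as baseline for bidirectional fitting.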

[13] = ATG_CMV_CIS: Attagene CIS-FACTORIAL HepG2 Assay for human CMV (Internal Marker) (AID 2282928); conditions: HepG2 CMV promoter reporter, transcription factor profiling; actives raise or lower the signal;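 further: endpoint acts as a background internal control marker rather than a target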
Procedure, shortened: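 HepG2 cells transiently transfected with multiple cis-regulated reporter units; 24 h compound exposure. Reporter mRNA quantified by RT-PCR, 6-FAM primer-extension labeling, HpaI digestion and capillary electrophoresis; bidirectional fitting against DMSO baseline.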

[14] = ATG_DR4_LXR_CIS: Attagene CIS-FACTORIAL HepG2 Assay for human Liver X Receptor (LXR), DR4 submotif (AID 2282929); conditions: HepG2 Attagene DR4 cis-reporter, mRNA transcription; actives raise or lower the signal
Procedure, shortened: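 Endogenous factor activity at a DR4 cis-element is read as reporter mRNA in transiently transfected HepG2 cells. Exposure lasts 24 h; transcripts are amplified, fluorescently labelled and sized by capillary electrophoresis, with DMSO as baseline.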

[15] = biological target: Aryl hydrocarbon receptor (Homo sapiens) (UniProt P35869); assay: ATG_Ahr_CIS: Attagene CIS-FACTORIAL HepG2 Assay for human Aryl Hydrocarbon Receptor (Ahr) (AID 2282930); conditions: HepG2 AhR cis-factorial reporter transcription; actives raise or lower the signal
Sequence of Aryl hydrocarbon receptor (Homo sapiens) (P35869 whole entry, looked up): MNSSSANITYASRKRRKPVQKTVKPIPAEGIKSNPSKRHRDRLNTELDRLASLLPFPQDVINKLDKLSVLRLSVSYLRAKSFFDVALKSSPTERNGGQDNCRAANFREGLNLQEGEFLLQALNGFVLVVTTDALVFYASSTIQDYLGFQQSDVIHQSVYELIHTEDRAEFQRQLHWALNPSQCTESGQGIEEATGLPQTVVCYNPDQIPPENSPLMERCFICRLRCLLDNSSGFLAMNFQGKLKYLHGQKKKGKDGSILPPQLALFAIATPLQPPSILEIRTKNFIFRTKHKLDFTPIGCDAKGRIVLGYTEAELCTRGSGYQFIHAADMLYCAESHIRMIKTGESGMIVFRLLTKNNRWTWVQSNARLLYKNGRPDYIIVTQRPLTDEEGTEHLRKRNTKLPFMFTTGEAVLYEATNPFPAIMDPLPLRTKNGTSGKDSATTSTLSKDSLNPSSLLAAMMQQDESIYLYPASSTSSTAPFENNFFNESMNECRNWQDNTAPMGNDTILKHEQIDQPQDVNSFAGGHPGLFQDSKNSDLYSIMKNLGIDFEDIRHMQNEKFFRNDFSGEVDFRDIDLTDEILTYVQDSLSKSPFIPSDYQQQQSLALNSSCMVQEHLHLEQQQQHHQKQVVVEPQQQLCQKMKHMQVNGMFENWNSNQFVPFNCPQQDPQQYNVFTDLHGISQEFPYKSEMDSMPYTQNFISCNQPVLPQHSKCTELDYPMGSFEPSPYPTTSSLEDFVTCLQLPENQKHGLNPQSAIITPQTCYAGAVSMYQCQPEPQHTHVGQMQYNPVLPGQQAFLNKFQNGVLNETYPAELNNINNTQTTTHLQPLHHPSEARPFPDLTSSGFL
Procedure, shortened: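 Values derive from bidirectional fitting against DMSO negative control. Underlying signal: cis-element reporter mRNA in transiently transfected HepG2, harvested 24 h post-dose and measured by RT-PCR plus capillary electrophoresis.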

[16] = ATG_AP_1_CIS: Attagene CIS-FACTORIAL HepG2 Assay for human Activator Protein 1 (AP-1) (AID 2282931); conditions: HepG2 Attagene cis-factorial AP-1 reporter mRNA; actives raise or lower the signal
Procedure, shortened: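 Fluorescence of labelled PCR fragments separated by capillary electrophoresis gives reporter mRNA levels. HepG2 with transfected cis-regulated reporter units, 24 h exposure; DMSO serves as baseline for bidirectional curve fits.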

[17] = ATG_AP_2_CIS: Attagene CIS-FACTORIAL HepG2 Assay for human Activator Protein 2 (AP-2) (AID 2282932); conditions: HepG2 AP-2 cis-reporter, Attagene transcription factor profiling; actives raise or lower the signal
Procedure, shortened: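 Bidirectional curve fitting against DMSO was applied to reporter mRNA signals from HepG2 cells 24 h after dosing. Cis-promoter reporter units, transiently transfected, were read by RT-PCR plus capillary electrophoresis.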

[18] = ATG_BRE_CIS: Attagene CIS-FACTORIAL HepG2 Assay for human Bone Morphogenetic Protein (BMP) Response Element (BRE) (AID 2282933); conditions: HepG2 BMP response element reporter, Attagene transcription factor profiling; actives raise or lower the signal
Procedure, shortened: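 After a 24 h chemical treatment, transiently transfected HepG2 cells were lysed for RNA; reporter transcripts were quantified by fluorescent RT-PCR and capillary electrophoresis, normalised to DMSO.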

[19] = biological target: Retinoic acid receptor alpha (Homo sapiens) (UniProt P10276); assay: ATG_DR5_RAR_CIS: Attagene CIS-FACTORIAL HepG2 Assay for human Retinoic Acid Receptor Alpha (RARE), DR5 submotif (AID 2282934); conditions: HepG2 Attagene cis-factorial RARE DR5 reporter, mRNA; actives raise or lower the signal;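 on AC50: reporter responds to endogenous RAR alpha beta and gamma in HepG2 not RARA alone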
Sequence of Retinoic acid receptor alpha (Homo sapiens) (P10276 whole entry, looked up): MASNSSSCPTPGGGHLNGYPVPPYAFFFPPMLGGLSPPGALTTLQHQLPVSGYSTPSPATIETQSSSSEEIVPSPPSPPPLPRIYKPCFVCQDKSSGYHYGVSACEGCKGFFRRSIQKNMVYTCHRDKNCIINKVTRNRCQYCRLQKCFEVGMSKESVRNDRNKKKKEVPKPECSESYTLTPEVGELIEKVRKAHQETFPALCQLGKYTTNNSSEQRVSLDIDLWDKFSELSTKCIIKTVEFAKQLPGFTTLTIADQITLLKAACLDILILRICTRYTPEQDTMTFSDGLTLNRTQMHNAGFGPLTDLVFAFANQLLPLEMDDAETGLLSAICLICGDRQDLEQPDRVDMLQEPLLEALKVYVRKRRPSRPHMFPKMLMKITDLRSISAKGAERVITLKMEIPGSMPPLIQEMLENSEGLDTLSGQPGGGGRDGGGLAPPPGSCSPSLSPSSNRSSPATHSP
Procedure, shortened: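 Endpoint fitted in both directions relative to DMSO as negative control. It reflects DR5 cis-element reporter mRNA induction in transiently transfected HepG2 cells, measured 24 h after dosing through RT-PCR and fluorescent capillary electrophoresis.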

[20] = APR_HepG2_P-H2AX_72hr: Apredica 72-hour HepG2 Assay for H2AX Phosphorylation (AID 2282916); conditions: imaging, actives raise or lower the signal;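 further: phospho-histone H2A.x immunostain intensity per cell marking DNA damage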
Procedure, shortened: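 HepG2; cpd 0.39–200 uM ×10 conc, duplicates; 0.5% DMSO; 72 hr. Fix 3.7% formaldehyde 30 min RT, 0.5% Triton X-100 10 min. Anti-phospho-H2A.x 1:200 + Hoechst 2 ug/mL, 60 min RT; ArrayScan imaging.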

Measured: AC50

Cc1ccc(C(C)C)c(O)c1
not listed: [20]
inactive: all other assays above

CCCCCCCCCCC
not listed: [9] | [12]
inactive: all other assays above

O=C(N[C@@H](Cc1ccccc1)[C@@H](O)C(=O)N1C[C@@H](O)[C@@H](O)C1)c1cc2cc(Cl)ccc2[nH]1
active: [1] 104 µM | [2] 97.2 µM | [3] 108 µM | [8] 104 µM | [14] 60.5 µM | [16] 159 µM
not listed: [17] | [20]
inactive: all other assays above

Cc1ccc(Cl)cc1
not listed: [19] | [20]
inactive: all other assays above

Cc1nc(-c2ccc3c(c2)CCN(CCC2CCC(NC(=O)/C=C/c4ccc(F)cc4)CC2)CC3)no1 (stereo not given)
active: [3] 24.2 µM | [6] 16.2 µM | [8] 23.8 µM
not listed: [17] | [19] | [20]
inactive: all other assays above

Clc1cc(Cl)c(Cl)cc1Cl
not listed: [9] | [12] | [17]
inactive: all other assays above

CC(=O)C(C)=CC1C(C)=CCCC1(C)C (stereo not given)
not listed: [9] | [12] | [17]
inactive: all other assays above

C=CCOC(=O)c1ccccc1C(=O)OCC=C
active: [13] 26.2 µM | [14] 26.2 µM | [16] 25.8 µM
not listed: [9] | [12] | [17]
inactive: all other assays above

Nc1ccc(S(=O)(=O)c2ccc(N)cc2)cc1
not listed: [9] | [11]
inactive: all other assays above

NC(=O)Cn1c(=O)cc(CCN2CCN(c3nccc4sccc34)CC2)c2ccc(F)cc21
active: [1] 82 µM | [20] 101 µM | [3] 98.9 µM | [8] 101 µM | [13] 100 µM
not listed: [9] | [11] | [12] | [19]
inactive: all other assays above

NS(=O)(=O)c1cc2c(cc1Cl)NCNS2(=O)=O
not listed: [9] | [11] | [17] | [19]
inactive: all other assays above

COc1cc(C=O)ccc1O
active: [15] 80.8 µM | [19] 31.1 µM
not listed: [9] | [12] | [17]
inactive: all other assays above

Cc1ccc2ncccc2c1
not listed: [9] | [11] | [17]
inactive: all other assays above

CCCCCCC(=O)OCC
not listed: [9] | [12]
inactive: all other assays above

CNC(=O)[C@H]1O[C@@H](n2cnc3c(NCc4cc(Cl)ccc4OCc4cc(C)no4)ncnc32)[C@H](O)[C@@H]1N
not listed: [9] | [11] | [19]
inactive: all other assays above
